These results are taken from a collection of fitness landscapes (doi:10.1126/science.1257360).

B1: PhoQ; a variant is named by its letters at X, in order, P23837 (parent)
chain: MKKLLRLFFPLSLRVRFLLATAAVVLVLSLAYGMVALIGYSVSFDKTTFRLLRGESNLFYTLAKWENNKLHVELPENIDKQSPTMTLIYDENGQLLWAQRDVPWLMKMIQPDWLKSNGFHEIEADVNDTSLLLSGDHSIQQQLQEVREDDDDAEMTHSVAVNVYPATSRMPKLTIVVVDTIPVELKSSYMVWSWFIYVLSANLLLVIPLLWVAAWWSLRPIEALAKEVRELEEHNRELLNPATTRELTSLVRNLNRLLKSERERYDKYRTTLTDLTHSLKTPLXXLQXXLRSLRSEKMSVSDAEPVMLEQISRISQQIGYYLHRASMRGGTLLSRELHPVAPLLDNLTSALNKVYQRKGVNISLDISPEISFVGEQNDFVEVMGNVLDNACKYCLEFVEISARQTDEHLYIVVEDDGPGIPLSKREVIFDRGQRVDTLRPGQGVGLAVAREITEQYEGKIVAGESMLGGARMEVIFGRQHSAPKDE

Over roughly 140,000 sequences, “enrichment ratio after two sorts for PhoP signalling” has its median near 0; the highest 2% begin near 11. This is one part of a sample in which the highest values are shown more often than they occur. A value given as a limit tells only on which side of the number the result lay.

This assay covers variants of B1. Put plainly: enrichment ratio after two sorts for PhoP signalling (ratio (wild type AVST 3.29)); higher = more functional. The note with it: with PhoP (E. coli).
For the variant FHWW, the enrichment ratio is no more than 0.25.

Consider EFGD, for which the enrichment ratio is no more than 0.25.

As to HEGI, the enrichment ratio was no more than 0.25.

Regarding PMHY, the enrichment ratio is no more than 0.25.

For the variant DEAG, the enrichment ratio was no more than 0.25.

Take PCRA: the enrichment ratio is no more than 0.25.

MPIN: the enrichment ratio was no more than 0.25.

Take QRYD: the enrichment ratio is no more than 0.25.

For the variant DRYI, the enrichment ratio was no more than 0.25.

For the variant RDAL, the enrichment ratio is no more than 0.25.

In the case of KVFV, the enrichment ratio was no more than 0.25.

On to WISG, for which the enrichment ratio was no more than 0.25.

PISG: the enrichment ratio is no more than 0.25.

For the variant TISG, the enrichment ratio was 19.4.

Regarding VGFY, the enrichment ratio is no more than 0.25.

For MQYW, the enrichment ratio is no more than 0.25.

SQLQ: the enrichment ratio turned out to be 13.6.

As for MMLQ, the enrichment ratio was no more than 0.25.

Take SALQ: the enrichment ratio came to 17.5.

As to TPLQ, the enrichment ratio is no more than 0.25.

Consider YALQ, for which the enrichment ratio amounted to 4.04.

In the case of DPLQ, the enrichment ratio was no more than 0.25.

For SNLQ, the enrichment ratio amounted to 15.3.

On to TMLQ, for which the enrichment ratio is 12.2.

Consider NMLQ, for which the enrichment ratio was no more than 0.25.

Regarding SILQ, the enrichment ratio is 6.96.

As for LNLQ, the enrichment ratio was no more than 0.25.

Regarding KQLQ, the enrichment ratio is no more than 0.25.

Take YDYH: the enrichment ratio is no more than 0.25.

As for SRDH, the enrichment ratio was no more than 0.25.

Regarding TGMF, the enrichment ratio stood at 9.36.

Take FPKH: the enrichment ratio is no more than 0.25.

As to PMKR, the enrichment ratio was no more than 0.25.

For the variant KGCL, the enrichment ratio is no more than 0.25.

As for DMWF, the enrichment ratio was no more than 0.25.

As to SAVH, the enrichment ratio was 7.41.

Consider DYTW, for which the enrichment ratio is no more than 0.25.

Regarding SRLQ, the enrichment ratio stood at 0.442.

As to SFLQ, the enrichment ratio came out at 2.41.

On to SQLS, for which the enrichment ratio turned out to be 7.34.

Regarding SYLQ, the enrichment ratio was determined as 2.49.

In the case of SSLQ, the enrichment ratio stood at 14.5.

In the case of SQLT, the enrichment ratio stood at 11.

On to SLLQ, for which the enrichment ratio amounted to 7.5.

On to KYLQ, for which the enrichment ratio is no more than 0.25.

In the case of SQLA, the enrichment ratio came out at 11.7.

As to SELQ, the enrichment ratio is 27.9.

Consider SPLQ, for which the enrichment ratio is no more than 0.25.

In the case of STLQ, the enrichment ratio worked out at 18.3.

In the case of SFQN, the enrichment ratio is no more than 0.25.

For PRSD, the enrichment ratio was no more than 0.25.

Take SGLR: the enrichment ratio was no more than 0.25.

Consider LTLQ, for which the enrichment ratio is 2.15.

In the case of KDLQ, the enrichment ratio was no more than 0.25.

TDLQ: the enrichment ratio was found to be 18.8.

On to SGLQ, for which the enrichment ratio is 16.6.

In the case of RGLQ, the enrichment ratio is no more than 0.25.

On to HQEY, for which the enrichment ratio was no more than 0.25.

On to FHKA, for which the enrichment ratio was no more than 0.25.

Take RKDF: the enrichment ratio was no more than 0.25.

As for TFCG, the enrichment ratio is 5.19.

Turning to GSLT, the enrichment ratio was 9.31.

On to GSLS, for which the enrichment ratio came out at 11.8.

For the variant GSLI, the enrichment ratio amounted to 15.5.

As for GSLA, the enrichment ratio turned out to be 6.7.

In the case of GSDN, the enrichment ratio was no more than 0.25.

On to GSDK, for which the enrichment ratio was no more than 0.25.

As to AIWD, the enrichment ratio was no more than 0.25.

With LESL, the enrichment ratio was no more than 0.25.

For the variant NELM, the enrichment ratio is no more than 0.25.

For the variant QELM, the enrichment ratio was no more than 0.25.

Turning to TELM, the enrichment ratio was 13.8.

With MFLM, the enrichment ratio is no more than 0.25.

For MKLM, the enrichment ratio amounted to 7.36.

Regarding MELM, the enrichment ratio was found to be 17.7.

On to RAGW, for which the enrichment ratio was no more than 0.25.

In the case of SSNF, the enrichment ratio was determined as 1.62.

Consider MSMD, for which the enrichment ratio is no more than 0.25.

Turning to MSWV, the enrichment ratio worked out at 10.2.

Consider MSMV, for which the enrichment ratio is 12.7.

With MSMS, the enrichment ratio was no more than 0.25.

Consider MSMG, for which the enrichment ratio stood at 2.86.

Consider MSHK, for which the enrichment ratio is no more than 0.25.

For the variant MSNL, the enrichment ratio was no more than 0.25.

As to MSML, the enrichment ratio was determined as 14.3.

As to MSLS, the enrichment ratio is 5.72.

For MSLV, the enrichment ratio was found to be 14.7.

On to MSMI, for which the enrichment ratio came out at 23.5.

Take DWAP: the enrichment ratio is no more than 0.25.

For the variant DRKM, the enrichment ratio is no more than 0.25.

As for HNAE, the enrichment ratio is no more than 0.25.

For LMAI, the enrichment ratio is no more than 0.25.

Regarding EHKQ, the enrichment ratio was no more than 0.25.

Regarding REPP, the enrichment ratio was no more than 0.25.

As for MSLE, the enrichment ratio was determined as 3.24.

For TGWQ, the enrichment ratio was determined as 22.6.

As for QSWQ, the enrichment ratio is 33.6.

In the case of WIWQ, the enrichment ratio is no more than 0.25.

In the case of MLWQ, the enrichment ratio was no more than 0.25.

As for MFWQ, the enrichment ratio was no more than 0.25.

Regarding MSWQ, the enrichment ratio came to 14.5.

On to QFWQ, for which the enrichment ratio is no more than 0.25.

In the case of MCWQ, the enrichment ratio is no more than 0.25.

On to QDWQ, for which the enrichment ratio is no more than 0.25.

On to KSWQ, for which the enrichment ratio was no more than 0.25.

With RTWQ, the enrichment ratio is no more than 0.25.

In the case of QIWQ, the enrichment ratio stood at 34.4.

On to SRES, for which the enrichment ratio is no more than 0.25.

Consider PTVM, for which the enrichment ratio was no more than 0.25.

For the variant GKLF, the enrichment ratio is no more than 0.25.

For the variant IMPS, the enrichment ratio was no more than 0.25.

For the variant KGLY, the enrichment ratio is no more than 0.25.

With FVII, the enrichment ratio is no more than 0.25.

For VELP, the enrichment ratio was no more than 0.25.

Turning to RMVC, the enrichment ratio was no more than 0.25.

Turning to DREF, the enrichment ratio is no more than 0.25.

PGRT: the enrichment ratio is no more than 0.25.

On to NVWQ, for which the enrichment ratio was no more than 0.25.

With MGWQ, the enrichment ratio was found to be 24.5.

Consider MRWQ, for which the enrichment ratio is no more than 0.25.

On to QLWQ, for which the enrichment ratio was 11.9.

For the variant MMWQ, the enrichment ratio is no more than 0.25.

With TPWQ, the enrichment ratio was no more than 0.25.

With MGGG, the enrichment ratio was no more than 0.25.

As to MIWQ, the enrichment ratio amounted to 24.2.

With MHWQ, the enrichment ratio was no more than 0.25.

On to REHV, for which the enrichment ratio is no more than 0.25.

Regarding INFD, the enrichment ratio was no more than 0.25.

On to HGVS, for which the enrichment ratio was no more than 0.25.

As for ASQV, the enrichment ratio was 1.45.

In the case of ASCP, the enrichment ratio is no more than 0.25.

Regarding ASIS, the enrichment ratio amounted to 7.49.

As to KSCK, the enrichment ratio is no more than 0.25.

Turning to ASNM, the enrichment ratio was 5.71.

As for ASIE, the enrichment ratio worked out at 0.421.

Take ASCA: the enrichment ratio amounted to 13.5.

Regarding ASIV, the enrichment ratio stood at 11.4.

Take ASCK: the enrichment ratio was 22.8.

As to ASTW, the enrichment ratio was no more than 0.25.

In the case of ASCV, the enrichment ratio was determined as 18.9.

On to ASCQ, for which the enrichment ratio was 4.02.

With DLCQ, the enrichment ratio is no more than 0.25.

With APTW, the enrichment ratio is no more than 0.25.

Consider NWDH, for which the enrichment ratio was no more than 0.25.

Regarding QMYQ, the enrichment ratio was determined as 7.96.

For QHMS, the enrichment ratio is no more than 0.25.

As to ASTV, the enrichment ratio is 12.1.

Take ASFG: the enrichment ratio amounted to 1.66.

Consider AITV, for which the enrichment ratio was determined as 6.12.

For ASCG, the enrichment ratio is 18.9.

Regarding ATIN, the enrichment ratio amounted to 11.9.

For ASDV, the enrichment ratio is no more than 0.25.

ASGG: the enrichment ratio was determined as 4.75.

For the variant AHTV, the enrichment ratio was no more than 0.25.

In the case of ANTV, the enrichment ratio was found to be 16.3.

For the variant YTIN, the enrichment ratio was no more than 0.25.

Consider VRTV, for which the enrichment ratio was no more than 0.25.

Take ADIN: the enrichment ratio was no more than 0.25.

As for HSQP, the enrichment ratio was no more than 0.25.

On to RWHM, for which the enrichment ratio is no more than 0.25.

In the case of HETV, the enrichment ratio is 4.78.

On to RMYW, for which the enrichment ratio is no more than 0.25.

EHNH: the enrichment ratio is no more than 0.25.

Turning to VGEA, the enrichment ratio was no more than 0.25.

Turning to SAAE, the enrichment ratio is no more than 0.25.

With RITI, the enrichment ratio was no more than 0.25.

Turning to GKRA, the enrichment ratio was no more than 0.25.

Take ASIR: the enrichment ratio worked out at 0.563.

On to ASIM, for which the enrichment ratio is 14.6.

Turning to ASIN, the enrichment ratio is 12.

As for KSIN, the enrichment ratio is no more than 0.25.

Regarding ASVN, the enrichment ratio stood at 7.54.

As for ASCM, the enrichment ratio came out at 11.6.

As for ASIA, the enrichment ratio is 13.9.

As for VRCM, the enrichment ratio was no more than 0.25.

TSIA: the enrichment ratio was found to be 2.99.

Turning to ASNK, the enrichment ratio is no more than 0.25.

Take KSIA: the enrichment ratio is no more than 0.25.

With PHTE, the enrichment ratio is no more than 0.25.

On to IMWY, for which the enrichment ratio is no more than 0.25.

In the case of TLSA, the enrichment ratio was found to be 7.98.

For KLEH, the enrichment ratio is no more than 0.25.

In the case of ISEL, the enrichment ratio was no more than 0.25.

As for VMQA, the enrichment ratio was no more than 0.25.

Take GMPK: the enrichment ratio was no more than 0.25.

Regarding MLTV, the enrichment ratio was no more than 0.25.

As to ASAE, the enrichment ratio stood at 5.56.

In the case of ASTC, the enrichment ratio turned out to be 5.39.

As for ASRC, the enrichment ratio was no more than 0.25.

As for AVTV, the enrichment ratio amounted to 12.1.

As to ASAV, the enrichment ratio was 11.5.

AMTV: the enrichment ratio was 9.95.

For AWTV, the enrichment ratio is no more than 0.25.

Consider ASIC, for which the enrichment ratio amounted to 12.1.

Turning to ASWV, the enrichment ratio is no more than 0.25.

On to MNTV, for which the enrichment ratio is 12.2.

As to TNTV, the enrichment ratio was found to be 10.2.
